The record followed here is PubChem BioAssay (Tox21).

A short description of assay [1]: Nuclear factor erythroid 2-related factor 2/antioxidant responsive element (Nrf2/ARE) small molecule agonists: qHTS cell viability counter screen in human keratinocytes (AID 1919968; active = well fitted curve in the direction sought with a large enough effect in the repeat runs; an effect the other way counts as inactive or inconclusive; note: nearly all actives have a fitted effect of over 55% in size; note: potency is the fitted concentration of half-maximal effect). Put shortly: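 Parallel cytotoxicity read: KeratinoSens HaCaT cells, compound treatment 23 h, viability by CellTiter-Fluor fluorescence 1 h post-reagent.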
Background: In qHTS, concentration-response curves come from the screen itself.

A short description of assay [2]: Nuclear factor erythroid 2-related factor 2/antioxidant responsive element (Nrf2/ARE) small molecule agonists: luciferase reporter gene qHTS assay in human keratinocytes (AID 1919969). Note: nearly all actives have a fitted effect of over 35% in size. Note: potency is the fitted concentration of half-maximal effect. On the technique in general: A reporter such as luciferase makes a cellular process visible.
In assay [3] the target is Gonadotropin-releasing hormone receptor (Homo sapiens) (UniProt P30968). In words: Human gonadotropin-releasing hormone receptor (GnRHR) small molecule agonists, calcium flux assay in GnRHR-HEK293 cells (AID 1920063). Note: nearly all actives have a fitted effect of over 35% in size. In a few lines:
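Calcium flux, agonist mode, human GnRHR stably integrated in HEK293; dye 1 h at 37 C before compound; Ex/Em=480/540 kinetic read, 3 min; 15 concentrations, triplicate.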
On the technique in general: A change in cytosolic calcium serves as a functional read-out for many receptors and channels.

The target in assay [4] is KiSS-1 receptor (Homo sapiens) (UniProt Q969F8). Put plainly: Human kisspeptin (KISS1R) small molecule agonists, calcium flux assay in KISS1R-HEK293 cells (AID 1920064; active = well fitted curve in the direction sought with a large enough effect in the repeat runs; an effect the other way counts as inactive or inconclusive). In a few lines: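 Triplicate 15-concentration series were applied to dye-loaded human KISS1R HEK293 cells, and agonist-evoked calcium fluorescence was captured for 3 min.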
Chain of KiSS-1 receptor (Homo sapiens) (Q969F8 whole entry, looked up): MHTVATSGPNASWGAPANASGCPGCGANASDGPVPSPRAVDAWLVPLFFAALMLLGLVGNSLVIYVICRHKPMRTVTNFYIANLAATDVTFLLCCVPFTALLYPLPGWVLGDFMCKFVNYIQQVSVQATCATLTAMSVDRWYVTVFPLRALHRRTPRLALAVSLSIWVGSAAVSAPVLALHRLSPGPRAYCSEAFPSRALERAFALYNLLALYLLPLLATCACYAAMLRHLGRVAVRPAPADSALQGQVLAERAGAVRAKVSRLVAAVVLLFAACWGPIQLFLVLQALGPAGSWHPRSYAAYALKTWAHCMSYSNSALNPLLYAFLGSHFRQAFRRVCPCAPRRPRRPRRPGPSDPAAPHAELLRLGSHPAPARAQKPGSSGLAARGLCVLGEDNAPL
Assay [5] is described as follows: G protein-coupled receptor (GPCR) small molecule agonists, calcium flux assay: HEK293 wild type cell line counter screen (AID 1920065). In a few lines: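 Non-specific calcium responders were flagged by adding DMSO-dissolved compounds to dye-loaded cells and reading 480/540 nm fluorescence each second for 3 min; ATP served as positive control.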
Assay [6] is described as follows: p53 small molecule agonists, cell-based qHTS assay with human liver microsomes (AID 1963577).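 Note: p53 response element beta-lactamase reporter cells with liver microsomes plus NADPH.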 Put shortly:
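HLM-supplemented p53RE-bla reporter assay: 16 h compound exposure at 37 C, microsomes and NADPH each 0.5 mg/mL final, read by fluorescence intensity.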

A short description of assay [7]: p53 small molecule agonists, cell-based qHTS assay with rat liver microsomes (AID 1963578). In a few lines:
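Quantitative HTS of the Tox21 10K library: p53RE-bla cells, rat liver microsomes plus NADPH at 0.5 mg/mL final each, 16 h at 37 C, beta-lactamase fluorescence detection.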

Assay [8] is described as follows: p53 small molecule agonists, cell-based qHTS assay with human liver microsomes: qHTS cell viability counter screen (AID 1963579). Note: nearly all actives have a fitted effect of over 45% in size. Note: potency is the fitted concentration of half-maximal effect. In a few lines:
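Viability of p53RE-bla cells is measured as CellTiter-Glo luminescence following a 16 h, 37 C incubation with compound, liver microsomes from human donors and NADPH.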

Assay [9] can be described thus: p53 small molecule agonists, cell-based qHTS assay with rat liver microsomes: qHTS cell viability counter screen (AID 1963580). Note: nearly all actives have a fitted effect of over 45% in size. Note: potency is the fitted concentration of half-maximal effect. In a few lines: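 Cytotoxicity counter screen: intracellular ATP read by CellTiter-Glo luminescence in the p53 reporter wells. HCT-116 p53RE-bla cells were treated for 16 h at 37 C alongside rat liver microsomes and NADPH, each 0.5 mg/mL final.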

Assay [10] can be described thus: p53 small molecule agonists, cell-based qHTS assay: qHTS cell viability counter screen (AID 1963581). Note: nearly all actives have a fitted effect of over 45% in size. Note: potency is the fitted concentration of half-maximal effect. Put shortly: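 Multiplexed with the reporter read, a CellTiter-Glo step (30 min, room temperature) gauges ATP-based viability of HCT-116 p53RE-bla cells after 16 h compound incubation at 37 C.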
Assay [11] addresses 5-hydroxytryptamine receptor 2A (Homo sapiens) (UniProt P28223). In words: 5-hydroxytryptamine receptor 2A (HTR2A) small molecule antagonists, cell-based qHTS assay (AID 1963586). Note: nearly all actives have a fitted effect of over 45% in size. In a few lines:
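CHO cells stably expressing human HTR2A were plated for 18 h at 37 C, then loaded with calcium dye for 1 h. Compounds were preincubated 5 min at room temperature before DOI (4 nM solution) was added. Kinetic fluorescence was read for 3 min.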

Assay [12] has the same target. Put plainly: 5-hydroxytryptamine receptor 2A (HTR2A) small molecule agonists, cell-based qHTS assay (AID 1963587). Note: nearly all actives have a fitted effect of over 30% in size. Note: potency is the fitted concentration of half-maximal effect. Put shortly: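 Kinetic calcium-flux fluorescence (2 min, 1 sec intervals) after compound addition in agonist mode. HTR2A-CHO cells were cultured 18 h, then dye-loaded 1 h at 37 C.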
Assay [13] has as its target Muscarinic acetylcholine receptor M1 (Homo sapiens) (UniProt P11229). Put plainly: Cholinergic receptor muscarinic 1 (CHRM1) small molecule agonists, cell-based qHTS assay (AID 1963589). Note: nearly all actives have a fitted effect of over 35% in size. In a few lines:
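qHTS, 15-point titration, 3 independent runs: compounds pin-transferred onto dye-loaded CHRM1-CHO cells (human M1), calcium fluorescence followed every second to detect agonism.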

Assay [14] is described as follows: cAMP Responsive Elements (CRE) small molecule agonists, cell-based qHTS assay (AID 1963590). In a few lines: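 Quantitative HTS for CRE agonists: HEK 293T CRE-bla cells, overnight plating, 3 h compound incubation at 37 C/5% CO2, then 2 h room-temperature LiveBLAzer B/G FRET substrate loading.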
Assay [15] can be described thus: cAMP Responsive Elements (CRE) small molecule antagonists, cell-based qHTS assay (AID 1963591; active = well fitted inhibition curve with a large enough effect in the signal ratio in the repeat runs, not every such curve was filed as active; the % refers to the signal ratio). In a few lines:
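Fluorescence intensity from cleaved LiveBLAzer B/G substrate (2 h, room temperature) quantified CRE-bla activity in HEK 293T cells exposed 3 h to compound with 0.25 uM final NKH477.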

Assay [16] addresses D(2) dopamine receptor (Homo sapiens) (UniProt P14416). Put plainly: Dopamine D2 receptor (DRD2) small molecule antagonists, cell-based qHTS assay (AID 1963595; active = well fitted inhibition curve with a large enough effect in the signal ratio in the repeat runs, with a control signal flat; the % refers to the signal ratio; note: potency is the fitted concentration of half-maximal effect). In a few lines:
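HEK293 cells stably expressing DRD2 were preincubated with 0.1 mM Ro20-1724, then with compound for 10 min at room temperature. Cells were stimulated with 200 nM NKH477 plus 12 nM quinpirole for 30 min, and cAMP was read by HTRF.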

Assay [17] addresses Muscarinic acetylcholine receptor M1 (Homo sapiens) (UniProt P11229). In words: Cholinergic receptor muscarinic 1 (CHRM1) small molecule antagonists, cell-based qHTS assay (AID 1963588). Note: nearly all actives have a fitted effect of over 40% in size. Note: potency is the fitted concentration of half-maximal effect. In a few lines:
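Compounds were tested at 15 concentrations in three independent runs. Dye-loaded CHRM1-CHO cells were exposed 5 min at room temperature before stimulation by acetylcholine added at 50nM. Intracellular calcium was read kinetically on FDSS for 3 min.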

Assay [18] concerns the target Beta-2 adrenergic receptor (Homo sapiens) (UniProt P07550). Put plainly: Adrenergic beta2 receptor (ADRB2) small molecule antagonists, cell-based qHTS assay (AID 1963592). Note: series mostly up to about 92 µM; nearly all actives have a fitted effect of over 50% in size. In a few lines:
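Assay format: CHO-ADRB2 cells, 18-20hr seeding at 37C/5% CO2, then compound plus 1nM isoproterenol agonist mix for 0.5hr RT. Homogeneous time-resolved fluorescence cAMP detection after 1hr, expressed as 665/615 nm ratio.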

The target in assay [19] is D(2) dopamine receptor (Homo sapiens) (UniProt P14416). Put plainly: Dopamine D2 receptor (DRD2) small molecule agonists, cell-based qHTS assay (AID 1963594). Note: nearly all actives have a fitted effect of over 35% in size. In a few lines: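 cAMP accumulation in DRD2-HEK293 cells measured by HTRF after 1 h detection; compounds added 10 min before NKH477 (200nM […]) forskolin-analogue stimulation, 30 min at room temperature, with Ro20-1724 present at 0.1 mM final.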
Chain of D(2) dopamine receptor (Homo sapiens) (P14416 whole entry, looked up): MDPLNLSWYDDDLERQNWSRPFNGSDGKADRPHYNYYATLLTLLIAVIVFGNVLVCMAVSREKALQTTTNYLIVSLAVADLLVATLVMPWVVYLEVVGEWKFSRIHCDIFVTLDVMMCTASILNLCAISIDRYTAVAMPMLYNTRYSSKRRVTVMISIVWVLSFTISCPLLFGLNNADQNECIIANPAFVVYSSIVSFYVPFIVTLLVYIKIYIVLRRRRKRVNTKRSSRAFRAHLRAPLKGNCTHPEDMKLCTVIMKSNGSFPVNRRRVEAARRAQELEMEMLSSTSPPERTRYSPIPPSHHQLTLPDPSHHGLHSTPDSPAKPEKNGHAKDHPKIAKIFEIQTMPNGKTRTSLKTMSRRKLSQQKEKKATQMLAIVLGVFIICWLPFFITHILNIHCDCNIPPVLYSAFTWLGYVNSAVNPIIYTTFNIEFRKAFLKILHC

Assay [20] is described as follows: p53 small molecule agonists, cell-based qHTS assay (AID 1963582; active = well fitted activation curve with a large enough effect in the signal ratio in the repeat runs, not every such curve was filed as active; the % refers to the signal ratio). Put shortly:
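Beta-lactamase reporter cells (p53RE-bla) treated with compounds for 16 h at 37 C; FRET substrate, 2 h, room temperature; fluorescence intensity.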

Values joined by “and” are separate entries in the source; they are usually repeats but may differ in a detail not shown here. Identical values can stand only once. Inconclusive results are not listed. Some structures have more than one record in an assay (separate samples or runs), and their calls can disagree. Active and inactive are the calls of the source. Unless noted, calls come from the whole dose curve.

Chain of 5-hydroxytryptamine receptor 2A (Homo sapiens) (P28223 whole entry, looked up): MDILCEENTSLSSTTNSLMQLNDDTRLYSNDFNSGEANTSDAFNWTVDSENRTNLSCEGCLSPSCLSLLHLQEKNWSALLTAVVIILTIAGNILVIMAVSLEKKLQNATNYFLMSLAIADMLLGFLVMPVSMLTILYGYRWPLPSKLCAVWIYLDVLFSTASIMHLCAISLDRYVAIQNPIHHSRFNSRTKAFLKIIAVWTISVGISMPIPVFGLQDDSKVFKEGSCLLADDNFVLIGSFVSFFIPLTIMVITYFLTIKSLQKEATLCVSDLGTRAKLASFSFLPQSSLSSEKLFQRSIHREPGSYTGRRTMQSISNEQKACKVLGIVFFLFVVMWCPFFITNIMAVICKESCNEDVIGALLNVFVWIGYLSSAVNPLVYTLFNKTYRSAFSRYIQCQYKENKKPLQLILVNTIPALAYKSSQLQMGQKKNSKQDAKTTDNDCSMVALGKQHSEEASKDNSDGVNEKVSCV
Chain of Beta-2 adrenergic receptor (Homo sapiens) (P07550 whole entry, looked up): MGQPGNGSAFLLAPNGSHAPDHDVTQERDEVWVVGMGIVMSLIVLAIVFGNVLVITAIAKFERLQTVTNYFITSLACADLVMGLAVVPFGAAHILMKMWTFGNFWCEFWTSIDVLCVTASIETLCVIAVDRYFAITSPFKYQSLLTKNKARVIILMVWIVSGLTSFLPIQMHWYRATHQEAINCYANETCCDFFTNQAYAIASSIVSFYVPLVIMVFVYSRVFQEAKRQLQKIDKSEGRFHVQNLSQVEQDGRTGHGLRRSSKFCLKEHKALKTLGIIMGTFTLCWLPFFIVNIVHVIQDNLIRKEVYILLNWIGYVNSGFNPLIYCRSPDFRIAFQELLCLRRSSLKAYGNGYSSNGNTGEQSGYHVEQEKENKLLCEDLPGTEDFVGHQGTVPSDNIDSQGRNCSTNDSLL
Chain of Gonadotropin-releasing hormone receptor (Homo sapiens) (P30968 whole entry, looked up): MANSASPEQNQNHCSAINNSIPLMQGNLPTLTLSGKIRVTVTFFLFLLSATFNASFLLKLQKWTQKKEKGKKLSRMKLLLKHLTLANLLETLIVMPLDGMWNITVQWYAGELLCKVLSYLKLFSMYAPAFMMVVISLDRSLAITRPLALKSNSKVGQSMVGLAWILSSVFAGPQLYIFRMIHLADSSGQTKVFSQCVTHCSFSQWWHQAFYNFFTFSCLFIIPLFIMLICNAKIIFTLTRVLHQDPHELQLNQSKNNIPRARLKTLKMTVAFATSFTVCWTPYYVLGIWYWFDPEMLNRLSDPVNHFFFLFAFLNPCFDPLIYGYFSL
Chain of Muscarinic acetylcholine receptor M1 (Homo sapiens) (P11229 whole entry, looked up): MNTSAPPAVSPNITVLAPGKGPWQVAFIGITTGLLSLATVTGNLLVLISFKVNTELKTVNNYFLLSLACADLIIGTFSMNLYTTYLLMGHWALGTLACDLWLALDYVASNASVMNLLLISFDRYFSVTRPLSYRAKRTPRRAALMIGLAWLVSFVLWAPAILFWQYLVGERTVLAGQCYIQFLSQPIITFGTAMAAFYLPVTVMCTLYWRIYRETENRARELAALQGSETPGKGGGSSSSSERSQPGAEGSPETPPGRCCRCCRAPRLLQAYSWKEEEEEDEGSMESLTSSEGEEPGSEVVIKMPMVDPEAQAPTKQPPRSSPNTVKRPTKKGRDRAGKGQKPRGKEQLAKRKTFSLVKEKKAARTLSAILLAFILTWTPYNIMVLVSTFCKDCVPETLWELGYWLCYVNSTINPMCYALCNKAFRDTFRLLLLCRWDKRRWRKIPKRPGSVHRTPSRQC

With `c1ccc2c(c1)oc1ccccc12`, the Potency entry in assay [1], in assay [2], in assay [3], in [4], in [5] and in assay [6] was “inactive” in each case. In addition, the Potency entry in assay [7], in assay [8], in assay [9], in [10], in assay [11] and in assay [12] was “inactive” throughout. The Potency result in assay [13], in [14], in assay [15] and in assay [16] was “inactive” throughout.
For `Cc1cc(Cl)ccc1OCCCC(=O)O`, the Potency entry in [1], in assay [2], in assay [3], in assay [4], in assay [5] and in assay [6] was “inactive” in each case. Besides, the Potency result in assay [7], in assay [8], in assay [9], in [10], in [11] and in [12] was “inactive” throughout. In addition, the Potency result in assay [17], in assay [13], in assay [18], in assay [19] and in assay [16] was “inactive” each time.
As for `C=CC(=O)OCC(C)C`, the Potency result in assay [1], in assay [2], in assay [3], in [4], in assay [5] and in assay [6] was “inactive” throughout. In addition, the Potency result in [7], in assay [8], in assay [9], in assay [10], in assay [11] and in assay [12] was “inactive” throughout. In addition, the Potency entry in assay [17], in assay [13], in [14], in assay [15], in assay [18] and in assay [19] was “inactive” each time. Moreover, the Potency entry in assay [16] is “inactive”.
`O=S1OCC2C(CO1)C1(Cl)C(Cl)=C(Cl)C2(Cl)C1(Cl)Cl` (configuration not stated): the Potency was 48.6 µM (active) and 61.1 µM (active) in [1]; 43.7 µM (active) and inactive in assay [12]; 37.5 µM (active) and inactive in assay [17]. Moreover, the Potency entry in assay [2], in assay [3], in assay [4], in assay [5], in assay [6] and in assay [7] was “inactive” each time. Besides, the Potency result in assay [8], in assay [9], in assay [10], in [11], in [13] and in assay [18] was “inactive” in each case. Further, the Potency entry in assay [19] was “inactive”.
Take `COc1cc(OC)nc(NC(=O)NS(=O)(=O)c2ncccc2C(=O)N(C)C)n1`: the Potency entry in [1], in [2], in assay [3], in [4], in assay [5] and in [6] was “inactive” in each case. Further, the Potency result in [7], in [8], in assay [9], in [20], in assay [11] and in [12] was “inactive” in each case. For the same compound, the Potency result in assay [17], in [13], in assay [14], in assay [15], in [18] and in [19] was “inactive” throughout. In addition, the Potency entry in assay [16] was “inactive”.
As to `O=P(O)(Oc1ccccc1)Oc1ccccc1`, the Potency result in assay [1], in [2], in assay [3], in [4], in [5] and in assay [6] was “inactive” throughout. Moreover, the Potency entry in [7], in [8], in [9], in assay [10], in assay [11] and in assay [17] was “inactive” in each case. In addition, the Potency entry in [13], in [14], in [15], in assay [18], in [19] and in assay [16] was “inactive” throughout.
Regarding `CCC(C)(C)c1ccc(O)c(C(C)(C)CC)c1`, the Potency in assay [1] is 13.5 µM (active) and 24.3 µM (active); in assay [2] it was 7.7 µM (active); in assay [8] it was 45.3 µM (active) and 25.7 µM (active); in assay [9] it was “inactive and 25.7 µM (active)”; in assay [10] it was 18 µM (active) and 22.9 µM (active); in assay [17] it was 20.9 µM (active). In [16], the Potency entry is “inactive and 43.3 µM (active)”. In addition, the Potency result in [3], in assay [4], in [5], in assay [6], in [7] and in [13] was “inactive” each time. For the same compound, the Potency result in assay [18] and in [19] was “inactive” each time.
On to `C#CCOS(=O)OC1CCCCC1Oc1ccc(C(C)(C)C)cc1` (configuration not stated), for which the Potency in assay [1] was 68.7 µM (active) and inactive; in assay [2], 19.4 µM (active) and 19.3 µM (active); in assay [16], “inactive and 54.5 µM (active)”. Besides, the Potency entry in assay [3], in [4], in assay [5], in [6], in [7] and in assay [8] was “inactive” each time. Further, the Potency result in assay [9], in [10], in assay [11], in [12], in assay [17] and in assay [13] was “inactive” in each case. In addition, the Potency result in [18] and in assay [19] was “inactive” throughout.
